Screens: PubChem, several laboratories
Dyrk1A ADPGlo: rat Dyrk1A kinase inhibitors, primary screen, biochemical, single point, plate reader. AID 504441, 2011. ADP-Glo luminescence, NFATc1 peptide. Dual specificity tyrosine-phosphorylation-regulated kinase 1A (Rattus norvegicus), Q63470. inhibition, % at 12.5 µM. 0.43% of 310,000 active; in the data active = inhibition above about 50%;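 note: plate controls were vehicle with enzyme for no effect and no enzyme for full effect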
dFosB act: activators of delta FosB homodimer, primary screen, biochemical, fluorescence polarization, TAMRA-CDK5 oligo, single point; activation, % at 25 µM; 0.99% of 340,000 active; Protein FosB (Mus musculus), P13346; purified delta FosB; percent of positive-control signal above neutral wells;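 active = mean activation above about 17%, with every replicate also reaching it, limit read from the data, passing the limit was not always enough; inconclusive = only one of the two conditions met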
esBAF inh: Bmi1 luciferase reporter increase in mESCs, primary screen, esBAF inhibitor project, mouse ES cells, Bmi1 luciferase knock-in, single point. 24 h; 100% = twice the neutral-well signal. reporter increase, % at 12.5 µM. 2% of 350,000 active. AID 602393, 2012; in the data active = activation above about 40%; inconclusive = no clear call, values can overlap the other calls;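 note: 0% = median of the plate's neutral control wells and 100% = double that signal; a rise in the Bmi1 reporter signal indicates esBAF inhibition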
CDK5 inh: inhibitors of human CDK5/p35 kinase, primary screen, biochemical, single concentration; Recombinant CDK5/p35, ADP-Glo luminescence, 60 min; inhibition, % at 10 µM; 0.01% of 330,000 active; AID 488839, 2010;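 active = highest replicate inhibition of at least 50% and at least 75% of replicates reaching 50%; inconclusive = only one of the two criteria met; inactive = both criteria failed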;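 note: plate controls were DMSO neutral control for no effect and GW8510 at 10 µM for full effect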
Rtt109 HAT inh: inhibitors of C. albicans Rtt109/Vps75 HAT, primary screen, biochemical, ThioGlo CoA-SH fluorescence, plate reader | Histone acetyltransferase RTT109 (Candida albicans (strain SC5314 / ATCC MYA-2876)), … | purified Rtt109/Vps75, 4 h | inhibition, % at 34.9 µM | 0.16% of 330,000 active | AID 540336, 2011;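 active = inhibition of at least 50% in every replicate; inconclusive = best replicate reaches 50% inhibition but some replicates fall short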
Target sequence (Q5AAJ8 whole entry, looked up): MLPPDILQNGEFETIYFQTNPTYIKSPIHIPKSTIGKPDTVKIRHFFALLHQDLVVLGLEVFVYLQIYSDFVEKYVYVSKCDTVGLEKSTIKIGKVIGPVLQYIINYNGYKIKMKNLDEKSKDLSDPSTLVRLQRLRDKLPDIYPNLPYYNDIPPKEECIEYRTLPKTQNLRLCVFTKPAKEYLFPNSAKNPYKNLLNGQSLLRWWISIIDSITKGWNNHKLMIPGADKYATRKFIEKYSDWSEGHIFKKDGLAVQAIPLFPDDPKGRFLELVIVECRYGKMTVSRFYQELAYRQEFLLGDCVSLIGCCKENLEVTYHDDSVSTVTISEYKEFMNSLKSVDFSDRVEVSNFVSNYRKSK
SMARCA2 act: SMARCA2 (BRM) function activators, primary screen, cell-based, luminescence, high throughput | activation, % at 9.1 µM | AID 652017, 2013 | MG213 cells, MMTV-luciferase reporter, dexamethasone, overnight | 1% of 370,000 active; in the data active = activation above about 7.8%;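 note: 0% = vehicle wells and 100% = reference activator wells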
SMARCA2 conf: SMARCA2 (BRM) function activators, confirmation, cell-based, luminescence, triplicate. shares compounds with SMARCA2 act. MG213 cells, MMTV-luciferase with dexamethasone, overnight; MG213 cells expressing E1A, Rb sequestered; DMSO wells 0%, reference activator 100%. activation, % at 9.1 µM. 30% of 3,500 active;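 active = activation above its plate's cutoff, the mean activation of tested wells plus 3 SD, cut at about 7.9% in these data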
GAL4-VP16 Luc: GAL4-VP16 luciferase reporter activation, counter-screen for SMARCA2 (BRM) activator project, cell-based, pG5luc, luminescence, high throughput. shares compounds with SMARCA2 act. HEK293 GAL4-VP16 pG5luc reporter; scaled: DMSO wells 0%, SAHA wells 100%. activation, % at 9.1 µM. 41% of 3,500 active. AID 686939, 2013;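 active = activation above the solvent-only control well mean plus 3 SD, averaged across control plates, cut at about 5.2% in these data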
* = called active by the depositor. Only some compounds are listed: those with a hit (about 3.2% of all), similar ones and a draw of the others.

`O=C(NCCC1=CCCCC1)c1ccc([N+](=O)[O-])cc1` gave Dyrk1A ADPGlo 2, dFosB act -4, CDK5 inh -4, Rtt109 HAT inh -1, SMARCA2 act 9.5*, SMARCA2 conf 13* and GAL4-VP16 Luc 12*.
COc1ccc(Nc2nc3cc(-c4sccc4C)sc3c(=O)n2C)cc1OC was read as esBAF inh 7, SMARCA2 act 9.3*, SMARCA2 conf 4 and GAL4-VP16 Luc 8.4*.
`O=C(C[C@H]1CC[C@H]2[C@@H](COC[C@H](O)CN2Cc2cc(F)cc(F)c2)O1)Nc1nccs1` gave esBAF inh -9.
For O=C(NN=Cc1ccc2c(c1)OCO2)c1ccccc1 the results were Dyrk1A ADPGlo 5, dFosB act -1, esBAF inh 8, CDK5 inh -2, Rtt109 HAT inh 10, SMARCA2 act 11*, SMARCA2 conf 8.7* and GAL4-VP16 Luc 8.4*.
Cc1ccc(NC(=O)c2sc3nc(C)cc(C)c3c2N)cc1 was read as Dyrk1A ADPGlo 0, dFosB act -10, esBAF inh 4, CDK5 inh -1, Rtt109 HAT inh 4, SMARCA2 act 9.9*, SMARCA2 conf 7 and GAL4-VP16 Luc 15*.
O=c1oc(-c2ccc(O)c(O)c2)cc2cccc(O)c12 was read as Dyrk1A ADPGlo 44, dFosB act -8, esBAF inh 64*, CDK5 inh 0, Rtt109 HAT inh 8, SMARCA2 act 8.5*, SMARCA2 conf 8.1* and GAL4-VP16 Luc 13*.
`CC(=O)NCc1ccc(C(=O)CCl)s1` gave Dyrk1A ADPGlo -10, dFosB act -6, esBAF inh -3, CDK5 inh -2, Rtt109 HAT inh 4, SMARCA2 act 9.0*, SMARCA2 conf 10* and GAL4-VP16 Luc 8.0*.
For COc1ccc(Nc2nc(N)c([N+](=O)[O-])c(NCCO)n2)cc1 the results were SMARCA2 act 0.
Screening Cc1nn(C)c(C)c1NC(=O)CSc1nc(-c2ccccc2F)nc2c1cnn2-c1ccccc1 returned Dyrk1A ADPGlo 3, dFosB act -2, esBAF inh 0, CDK5 inh 2, Rtt109 HAT inh -1 and SMARCA2 act 0.
For COC(=O)c1ccc(NN=Nc2ccc(C)cc2)cc1 the results were Dyrk1A ADPGlo -17, dFosB act -1, CDK5 inh 2 and SMARCA2 act 2.
Screening CCN(C1CCCCC1)S(=O)(=O)c1ccc(OC)c(C)c1 returned Dyrk1A ADPGlo 0, dFosB act 0, esBAF inh 0, CDK5 inh 1, Rtt109 HAT inh 0 and SMARCA2 act 1.
CCCc1nc2oc3c(NCCCN(C)C)ncnc3c2c2c1CCCC2 was read as dFosB act -52, CDK5 inh 0, Rtt109 HAT inh -13, SMARCA2 act 19*, SMARCA2 conf 19* and GAL4-VP16 Luc 1.
For CCC(=O)Oc1ccc2c(c1)O/C(=C\c1ccco1)C2=O the results were Dyrk1A ADPGlo 18, dFosB act -5, CDK5 inh 3, Rtt109 HAT inh -90 and SMARCA2 act -1.
For Cc1cc(C(=O)O)ccc1-n1c(C)cc(/C=C2\SC(=O)NC2=O)c1C the results were Dyrk1A ADPGlo 4, dFosB act 2, esBAF inh 2, CDK5 inh -1, Rtt109 HAT inh -3 and SMARCA2 act -1.
Screening C[C@@H]1CN([C@H](C)CO)C(=O)c2cc(NS(=O)(=O)c3ccccc3)ccc2O[C@@H]1CN(C)C returned esBAF inh -6.
`O=C(Cn1c(=O)oc2ccccc21)Nc1ccccc1N1CCOCC1` gave Dyrk1A ADPGlo -2, dFosB act -3, esBAF inh -10, CDK5 inh -2, Rtt109 HAT inh 0 and SMARCA2 act 4.
Screening O=c1[nH]c(CSc2nc3ccccc3s2)nc2cc(Cl)ccc12 returned SMARCA2 act -2.
Screening c1ccc(-c2nnc(-c3ccco3)o2)cc1 returned Dyrk1A ADPGlo 1, dFosB act -2, esBAF inh 40, CDK5 inh -1, Rtt109 HAT inh -9, SMARCA2 act 8.4*, SMARCA2 conf 7 and GAL4-VP16 Luc 9.0*.
Screening O=C(CN1C(=O)S/C(=C/C=C/c2ccccc2)C1=O)Nc1ccc(C(=O)O)cc1 returned Dyrk1A ADPGlo 1, dFosB act -11, CDK5 inh 1, Rtt109 HAT inh 1, SMARCA2 act 12*, SMARCA2 conf 1 and GAL4-VP16 Luc 0.
For CNC(=O)CSc1nc(SC)ns1 the results were Dyrk1A ADPGlo -7, dFosB act 0, CDK5 inh -2, Rtt109 HAT inh -5 and SMARCA2 act 5.
For COc1cc(/C=C/c2ccc3cccc(O)c3n2)cc(Br)c1OC the results were Dyrk1A ADPGlo 1, dFosB act -6, esBAF inh 66*, CDK5 inh -1, Rtt109 HAT inh -5, SMARCA2 act 8.4*, SMARCA2 conf -13 and GAL4-VP16 Luc 34*.
Cc1nc(Cl)c2c(n1)NC(=O)CO2 was read as SMARCA2 act 12*, SMARCA2 conf 0 and GAL4-VP16 Luc 1.
For O=C(Nc1ccc2c(c1)OCCO2)NC12CC3CC(CC(C3)C1)C2 the results were Dyrk1A ADPGlo -10, dFosB act -2, esBAF inh 36, CDK5 inh 0, Rtt109 HAT inh 1, SMARCA2 act 20*, SMARCA2 conf 12* and GAL4-VP16 Luc 11*.
